Assay results published in PubChem BioAssay (NCI).
“And” between values parts separate entries of the source, which are not always exact repeats. Identical values can stand only once. This is part of a sample that, as a whole, favours compounds with a hit. Of some 83,000 tested, about 20% had one in any assay.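 How to read the values: 0–100, growth inhibition (40 = 60% inhibited); 0, no net growth; -100 to 0, cell death (-40 = 40% of starting cells died; -100 = all dead).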 Values without a mark were called inactive. The source made the active and inactive calls. The calls were made as follows: active = growth percent below 10; inactive = the rest.

Experiments:
Experiment in all cases: NCI-60 one-dose screen, 48 h (100 = growth as untreated, 0 = no growth, -100 = all killed)
HCT-15 colon = conditions: 10 µM unless noted
HT29 colon = conditions: 10 µM unless noted
SNB-75 CNS = conditions: 10 µM unless noted
SNB-19 CNS = conditions: 10 µM unless noted
U251 CNS = conditions: 10 µM unless noted
PC-3 prostate = conditions: 10 µM unless noted
SK-MEL-5 melanoma = conditions: 10 µM unless noted
UACC-62 melanoma = conditions: 10 µM unless noted
LOX IMVI melanoma = conditions: 10 µM unless noted
SK-MEL-28 melanoma = conditions: 10 µM unless noted
SK-MEL-2 melanoma = conditions: 10 µM unless noted
EKVX NSCLC = conditions: 10 µM
SN12C renal = conditions: 10 µM unless noted
UO-31 renal = conditions: 10 µM unless noted
TK-10 renal = conditions: 10 µM unless noted
ACHN renal = conditions: 10 µM unless noted
CAKI-1 renal = conditions: 10 µM unless noted
A498 renal = conditions: 10 µM unless noted
CCRF-CEM leukemia = conditions: 10 µM
MOLT-4 leukemia = conditions: 10 µM unless noted

SMILES	growth (HCT-15 colon)	growth (HT29 colon)	growth (SNB-75 CNS)	growth (SNB-19 CNS)	growth (U251 CNS)	growth (PC-3 prostate)	growth (SK-MEL-5 melanoma)	growth (UACC-62 melanoma)	growth (LOX IMVI melanoma)	growth (SK-MEL-28 melanoma)	growth (SK-MEL-2 melanoma)	growth (EKVX NSCLC)	growth (SN12C renal)	growth (UO-31 renal)	growth (TK-10 renal)	growth (ACHN renal)	growth (CAKI-1 renal)	growth (A498 renal)	growth (CCRF-CEM leukemia)	growth (MOLT-4 leukemia)
CC(=O)Nc1ccc(S(N)(=O)=O)cc1	107% and 93.5%	106% and 96.8%	107% and 92.5%	98.3% and 107%	93% and 96.2%	81.2% and 99.1%	93.2% and 101%	99.8%	98% and 92.1%	107% and 110%	109% and 110%	102%	97.5% and 102%	95.8% and 84.3%	101%	103% and 93.3%	108% and 93.2%	85.8% and 101%	93.2% and 100%	103% and 98.8%
OCC1OC(O)C(O)C(O)C1O (stereo not drawn)	97.2%	92.5%	–	107%	113%	92.2%	110%	117%	100%	–	115%	114%	103%	97.4%	100%	99.9%	89%	105%	92.3%	96.6%
CC(C)C(C)(C)c1ccc(O)cc1	105%	102%	97.8%	–	102%	93.1%	99.9%	101%	98.4%	105%	104%	107%	102%	98.1%	107%	112%	96.4%	102%	105%	106%
CC(C)NCC(O)c1ccc(O)c(O)c1 (stereo not drawn)	104% and 106% and 99.5%	100% and 111%	75.3% and 83.1% and 82.2%	101% and 89.5% and 93.5%	98.6% and 118% and 99.2%	93.8% and 95.8%	94.6% and 90.3% and 120%	101% and 109% and 98.5%	94.2% and 111% and 95.4%	107% and 116% and 101%	110% and 240%	104% and 85% and 91.2%	76.5% and 91.4% and 92.8%	82.6% and 106% and 76.1%	92.5% and 87.4%	89.6% and 104%	93.6% and 83.6%	95.8% and 119% and 78.3%	90.8% and 100% and 103%	98.5% and 95.2% and 98.8%
CC(=O)OC(C)C(=O)NCC(C)O (stereo not drawn)	100%	110%	93.2%	110%	–	96.6%	–	122%	101%	105%	110%	–	106%	82.4%	113%	102%	108%	98.2%	98.9%	98.1%
CC1CCC2(OC1)OC1CC3C4CC=C5CC(O)CCC5(C)C4CCC3(C)C1C2C (stereo not drawn)	105%	108%	83%	96.1%	94.8%	96.4%	105%	90.6%	91.2%	115%	122%	96.6%	100%	86%	101%	93.5%	–	110%	-55.7% (active)	102%
